Data on 13 compounds can be found in PubChem BioAssay.

As a reminder, the viability is a read-out of living cells in per cent, often relative to untreated cells.

Activity calls are given as the source filed them.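 The calls were made as follows, unless noted: active = normalized viability below 100% at a tested concentration; inactive = the rest.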

The first test in a line: phospholipid biosynthesis inhibitors in animal cells, primary screen, cell-based, LOPAC library, screen 4 (AID 1347384; call rule not given here). Particulars: phospholipid biosynthesis inhibition screen, at 10 µM.
As for `N#CCCN`, the result was inactive.
As to `[Cl][Pt].[NH2-].[NH2-].c1ccncc1`, the compound was classed as inactive.
Still for that read-out and setting: the result for `C[C@H]1C2Cc3ccc(O)cc3[C@@]1(C)CCN2CC1CC1` reads “inactive”.

A further test is described as follows: survival rescue of mitochondrial mutant cells in low glucose, primary screen, MELAS cybrids, Rieske KO mouse fibroblasts, CellTiter-Glo (AID 1508586;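 active = mean z-score across replicates of 1.96 or higher in either the MELAS or the Rieske mutant cell line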;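 also: z relative to plate mean and SD of compound and empty wells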). The following applies: MELAS cybrid survival, CellTiter-Glo 48 h, stronger effect = higher value. A general note: In ATP-based viability assays light output follows the ATP content of the culture.
As for `CN1CCN(C(=O)OC2c3nccnc3C(=O)N2c2ccc(Cl)cn2)CC1` (centres undefined), the z-score was -0.0147 (inactive).
The same measure, in the same setting: then `CC[C@H](C)[C@H]1O[C@]2(C=C[C@@H]1C)C[C@@H]1C[C@@H](C/C=C(\C)C(O[C@H]3C[C@H](OC)C(O[C@H]4C[C@H](OC)[C@@H](O)[C@H](C)O4)[C@H](C)O3)[C@@H](C)/C=C/C=C3\CO[C@@H]4[C@H](O)C(C)=C[C@@H](C(=O)O1)[C@]34O)O2` (some centres undefined), with -1.19 (inactive); and `C=CC[C@]1(O)CC[C@H]2[C@@H]3CCC4=CC(=O)CCC4=C3C=C[C@@]21C`, with 0.712 (inactive).
Same read-out and setting: the result for `CCN(CC)C(C)C(=O)c1ccccc1` (centres undefined) reads 0.648 (inactive); that for `COCCCOc1ccnc(CS(=O)c2nc3ccccc3[nH]2)c1C` (centres undefined), 1.01 (inactive); that for `CC(=O)O[C@H]1C[C@H](O[C@H]2[C@@H](O)C[C@H](O[C@H]3[C@@H](O)C[C@H](O[C@H]4CC[C@@]5(C)[C@H](CC[C@@H]6[C@@H]5C[C@@H](O)[C@]5(C)[C@@H](C7=CC(=O)OC7)CC[C@]65O)C4)O[C@@H]3C)O[C@@H]2C)O[C@H](C)[C@H]1O[C@@H]1O[C@H](CO)[C@@H](O)[C@H](O)[C@H]1O`, 2.15 (active).
Still for that read-out and setting: then `C=CCC1(CC(C)C)C(=O)NC(=O)NC1=O`, with 0.0849 (inactive).

The same test, now with this note: Rieske KO mouse fibroblast survival, CellTiter-Glo 72 h.
`CN1CCN(C(=O)OC2c3nccnc3C(=O)N2c2ccc(Cl)cn2)CC1` (centres undefined) had a z-score of 0.36.
On the same count and under the same terms, the result for `CC[C@H](C)[C@H]1O[C@]2(C=C[C@@H]1C)C[C@@H]1C[C@@H](C/C=C(\C)C(O[C@H]3C[C@H](OC)C(O[C@H]4C[C@H](OC)[C@@H](O)[C@H](C)O4)[C@H](C)O3)[C@@H](C)/C=C/C=C3\CO[C@@H]4[C@H](O)C(C)=C[C@@H](C(=O)O1)[C@]34O)O2` (some centres undefined) reads 1.52.
On the same count and under the same terms, the result for `C=CC[C@]1(O)CC[C@H]2[C@@H]3CCC4=CC(=O)CCC4=C3C=C[C@@]21C` reads 0.629; that for `CCN(CC)C(C)C(=O)c1ccccc1` (centres undefined), -0.333.
Still for that read-out and setting: the result for `COCCCOc1ccnc(CS(=O)c2nc3ccccc3[nH]2)c1C` (centres undefined) reads 0.105; that for `CC(=O)O[C@H]1C[C@H](O[C@H]2[C@@H](O)C[C@H](O[C@H]3[C@@H](O)C[C@H](O[C@H]4CC[C@@]5(C)[C@H](CC[C@@H]6[C@@H]5C[C@@H](O)[C@]5(C)[C@@H](C7=CC(=O)OC7)CC[C@]65O)C4)O[C@@H]3C)O[C@@H]2C)O[C@H](C)[C@H]1O[C@@H]1O[C@H](CO)[C@@H](O)[C@H](O)[C@H]1O`, 0.322; that for `C=CCC1(CC(C)C)C(=O)NC(=O)NC1=O`, 0.0147.

A short description of a further test: ovarian cancer cell viability with rucaparib, profiling panel, oncology-focused library, rucaparib conditional (AID 1508598). The following applies: patient-derived ovarian cancer cells, CellTiter-Glo viability, 144 h; at 0.000305 µM; OCI-C5x cells; with rucaparib 10 µM; stronger effect = lower value; 100% = cells with rucaparib alone.
Regarding `C/C(=C\c1csc(C)n1)[C@H]1C[C@@H]2O[C@]2(C)CCC[C@H](C)[C@H](O)[C@@H](C)C(=O)C(C)(C)[C@H](O)CC(=O)O1`, the viability is 47% (active).
Same read-out and setting: then `C/C(=C\c1csc(C)n1)[C@H]1C[C@@H]2O[C@@H]2CCC[C@H](C)[C@H](O)[C@@H](C)C(=O)C(C)(C)[C@H](O)CC(=O)O1`, with 72.1% (active); and `CC(C)[C@@]12O[C@@H]1[C@@H]1O[C@]13[C@]1(O[C@@H]1C[C@@H]1C4=C(CC[C@@]13C)C(=O)OC4)[C@@H]2O`, with 33.2% (active).

The same test, now with this note: patient-derived ovarian cancer cells, CellTiter-Glo viability, 144 h; at 0.000305 µM; OCI-C5x cells; without rucaparib; stronger effect = lower value.
For `C/C(=C\c1csc(C)n1)[C@H]1C[C@@H]2O[C@]2(C)CCC[C@H](C)[C@H](O)[C@@H](C)C(=O)C(C)(C)[C@H](O)CC(=O)O1`, the viability is 25.7% (active).
Same read-out and setting: then `C/C(=C\c1csc(C)n1)[C@H]1C[C@@H]2O[C@@H]2CCC[C@H](C)[C@H](O)[C@@H](C)C(=O)C(C)(C)[C@H](O)CC(=O)O1`, with 52.1% (active); and `CC(C)[C@@]12O[C@@H]1[C@@H]1O[C@]13[C@]1(O[C@@H]1C[C@@H]1C4=C(CC[C@@]13C)C(=O)OC4)[C@@H]2O`, with 23.2% (active).

Still in this test, the particulars now being: patient-derived ovarian cancer cells, CellTiter-Glo viability, 144 h; at 0.000305 µM; OCI-P5x cells; with rucaparib 20 µM; stronger effect = lower value; 100% = cells with rucaparib alone.
Regarding `C/C(=C\c1csc(C)n1)[C@H]1C[C@@H]2O[C@]2(C)CCC[C@H](C)[C@H](O)[C@@H](C)C(=O)C(C)(C)[C@H](O)CC(=O)O1`, the viability is 57.2% (active).
Turning to `C/C(=C\c1csc(C)n1)[C@H]1C[C@@H]2O[C@@H]2CCC[C@H](C)[C@H](O)[C@@H](C)C(=O)C(C)(C)[C@H](O)CC(=O)O1`, the viability is 73.7% (active).
Still for that read-out and setting: then `CC(C)[C@@]12O[C@@H]1[C@@H]1O[C@]13[C@]1(O[C@@H]1C[C@@H]1C4=C(CC[C@@]13C)C(=O)OC4)[C@@H]2O`, with 11.8% (active).

Still in this test, the particulars now being: patient-derived ovarian cancer cells, CellTiter-Glo viability, 144 h; at 0.000305 µM; OCI-P5x cells; without rucaparib; stronger effect = lower value.
With `C/C(=C\c1csc(C)n1)[C@H]1C[C@@H]2O[C@]2(C)CCC[C@H](C)[C@H](O)[C@@H](C)C(=O)C(C)(C)[C@H](O)CC(=O)O1`, the viability was 15.5% (active).
In the case of `C/C(=C\c1csc(C)n1)[C@H]1C[C@@H]2O[C@@H]2CCC[C@H](C)[C@H](O)[C@@H](C)C(=O)C(C)(C)[C@H](O)CC(=O)O1`, the viability is 30% (active).
For the compound `CC(C)[C@@]12O[C@@H]1[C@@H]1O[C@]13[C@]1(O[C@@H]1C[C@@H]1C4=C(CC[C@@]13C)C(=O)OC4)[C@@H]2O`, the viability is 6.41% (active).
